Only some compounds are listed: those with a hit (about 1.7% of all), similar ones and a draw of the others.
GLP-1R inv ag – acts as inverse agonist at human GLP-1 receptor | HEK293 GLP-1R CRE-luciferase, luminescence, 24 h; GLP-1R form is constitutively active | AID 624417 | Potency, µM (series often up to 38.3 µM), for the others: at the highest dose activity change, negative = inhibition, hits mostly inhibitors | actives 1.6% (n = 410,000); further: on the % scale 0 is the no-effect control and ±100 the full control effect; nearly all actives have a fitted effect of over 55% in size
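Readout was luciferase luminescence, measured 12 min after detection reagent at room temperature. Beforehand, GLP-1R reporter HEK293 cells had sat 12 h, then received compounds for 24 hr at 37 deg C.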
GLP1R cytotox – cytotoxic in the GLP-1 receptor inverse agonist counter-screen. HEK293 cAMP-luciferase reporter cells, luminescence, 24 h. Potency, µM (series often up to 38.3 µM), without a hit: top-dose activity change, negative = inhibition, usual class: inhibitors. actives 0.13% (n = 410,000);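 further: loss of luciferase light is scored as toxicity; on the % scale 0 is the no-effect control and ±100 the full control effect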
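Luminescence readout: signal drop marks cytotoxicity. Plated cells grew 12 h at 37 °C, 5% CO2, received 23 nL compound for 24 h, then got luciferase reagent, read after 12 min at RT.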
GLP-1R agonist – activates the human GLP-1 receptor. HEK293 GLP-1R CRE-luciferase, luminescence, 4-6 h; cells express a hypersensitive GLP-1R form. Potency, µM (doses to about 45.6 µM), for inactives: top-dose activation, hits mostly activators. actives 0.007% (n = 380,000); further: % of control where 0% means no effect
PTHR1 agonist – agonists of human PTHR1 parathyroid hormone receptor | Potency, µM (titrated, usually from 115 µM), for inactives: top-dose activation, usual class: activators | HEK293 GP2 PTHR1 cells, GloSensor cAMP luminescence, 1 h | actives 0.075% (n = 410,000) | AID 743266; further: nearly all actives have a fitted effect of over 55% in size
Target sequence (Q03431 whole entry, looked up): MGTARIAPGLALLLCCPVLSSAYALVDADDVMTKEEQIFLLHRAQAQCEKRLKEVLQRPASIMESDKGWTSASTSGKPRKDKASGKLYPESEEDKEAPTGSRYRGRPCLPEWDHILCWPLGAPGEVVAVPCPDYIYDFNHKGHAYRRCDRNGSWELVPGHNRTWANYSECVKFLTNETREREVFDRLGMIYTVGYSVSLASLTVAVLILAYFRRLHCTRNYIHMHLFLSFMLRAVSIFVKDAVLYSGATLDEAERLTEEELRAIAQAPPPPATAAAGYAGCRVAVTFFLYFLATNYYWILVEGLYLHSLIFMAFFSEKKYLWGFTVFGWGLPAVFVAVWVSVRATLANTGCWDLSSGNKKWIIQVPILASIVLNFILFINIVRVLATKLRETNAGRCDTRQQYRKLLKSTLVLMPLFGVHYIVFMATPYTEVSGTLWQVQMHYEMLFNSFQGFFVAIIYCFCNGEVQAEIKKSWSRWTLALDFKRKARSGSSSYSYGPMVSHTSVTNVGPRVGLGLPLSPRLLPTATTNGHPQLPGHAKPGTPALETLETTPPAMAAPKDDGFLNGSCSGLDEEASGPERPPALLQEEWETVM
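HEK-293-derived GP2 cells expressing PTHR1 and a GloSensor cAMP reporter, 3,000/well, plated overnight, given luciferin plus IBMX (each 0.5 mM as added) for 1 h at 37 °C, then compound for 1 h at 37 °C. Luminescence was read after 15 min at room temperature.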
The depositor's hits bear a star; i = inactive; ? = inconclusive; . = not tested or not shown; [ ] = remark or other dose. The call rests on the fitted dose curve; in most records, active means well fitted curve in the direction sought with a large enough effect; inconclusive means small, poorly fitted or top-dose-only effect, or another doubt; inactive means no such curve, though single readings can be large; an effect the other way counts as inactive or inconclusive. Potency means the concentration at half of the fitted maximal effect.

SMILES	GLP-1R inv ag	GLP1R cytotox	GLP-1R agonist	PTHR1 agonist
O=C(CN1C2CCCC1CC(NC(=O)c1ccccc1)C2)Nc1ccccc1C(F)(F)F (stereo unspecified)	2µM*	-7%	13%	-92%
COc1ccccc1CCNC(=O)c1cc(C2CC2)nc2c1cnn2C(C)C	10µM*	0%	29%	-8%
Brc1cc2c(cc1C1OCCO1)OCO2	-18%	9%	-2%	i
Cc1cc(C)c2nc(N3CCC(C(=O)NCCCN4CCCCC4)CC3)sc2c1	3.2µM*	?	-20%	-9%[57.5 µM]
CCc1ccc(NC(=O)c2sc3nc(C)c(Cl)c(C)c3c2NC(=O)c2ccccc2)cc1	17%	-4%	6%	-12%
CN1CCN(S(=O)(=O)c2ccc(NC(=O)Cc3cccs3)cc2)CC1	-30%	-13%	-13%	i
Cc1ccc(-n2ncc(C(=O)N3CCC(c4ccccc4)C3)c2C2CCN(C(=O)OC(C)(C)C)CC2)cc1 (stereo unspecified)	5%	1%	.	0%
C/C=C/c1ccc(OCCCCOc2ccc(OC)cc2)c(OC)c1	?	20%	8%	-14%
CC1CCN(S(=O)(=O)c2ccc(N3CCCCS3(=O)=O)cc2)CC1	-5%	6%	.	-60%
CC(C)CNC(=S)Nc1ccc(Oc2ccccc2)cc1	11µM*	?	7%	-37%
Cn1c(=S)c2[nH]c(SCCN)nc2n(C)c1=O	?	3.2µM*	-3%	-13%
COc1ccc(-c2csc(NC(=O)c3ccccc3NS(=O)(=O)c3ccc(F)c(F)c3)n2)cc1	?	?	0%	-34%
CCOC(=O)c1sc(=S)n(-c2ccc(OC)cc2)c1C	?	-13%	8%	-9%
O=C(c1ccccc1)c1cc([N+](=O)[O-])ccc1N1CCOCC1	?	11µM*	?	i
CCN(CC)CCN(C(=O)c1cc2ccccc2cc1OC)c1nc2ccc(OC)cc2s1	5.6µM*	-23%	-7%	-6%
CN(c1ccc(OCC(=O)N2CCN(c3ccc(F)cc3)CC2)cc1)S(=O)(=O)c1cccs1	11µM*	-3%	0%	-37%
Clc1ccccc1CSc1cc2c(nn1)-c1ccccc1CC2	10µM*	2%	-4%	-9%
Cc1ccc(C(=O)Nc2ccc(Cl)cn2)cc1	?	-21%	-7%	-15%[57.5 µM]
C[C@H](O)[C@@H]1CN2CCc3c([nH]c4ccc(-c5ccc6c(c5)OCO6)cc34)[C@@H]2C[C@@H]1N(C)C(=O)Nc1cc(Cl)cc(Cl)c1	2.8µM*	?	-4%	7%
CN(C)c1ccc(N=Nc2ccc(C(=O)O)cc2)cc1	2.5µM*	?	-6%	-23%
COc1ccc(Cl)cc1NC(=O)CSc1nc(=O)n(CCN(C)C)c2c1CCCC2	11µM*	0%	-1%	i
O=S(=O)(Nc1ccccc1N1CCCCC1)c1ccc(Cl)s1	10µM*	0%	-6%	-3%[57.5 µM]
S=C(NCc1ccco1)Nc1cccc(Cl)c1	8.9µM*	-12%	0%	0%[57.5 µM]
O=C1C=C(c2ccccc2)C(O)(c2ccccc2)C1 (stereo unspecified)	-10%	0%	4%	-13%[57.5 µM]
COc1ccc(C(=O)N(c2ccc(C)cc2)S(=O)(=O)c2ccc(C)cc2)cc1	3.2µM*	?	.	-5%
COc1ccc(NC(=S)NC(NC(=O)c2ccc(Cl)cc2Cl)C(Cl)(Cl)Cl)c([N+](=O)[O-])c1 (stereo unspecified)	10µM*	?	-1%	-13%[57.5 µM]
O=C(NOC[C@H](O)CO)c1ccc(F)c(F)c1Nc1ccc(I)cc1F	.	.	-2%	.
Cn1cc(S(=O)(=O)N2CCCC2)cc1C(=O)Nc1ccc(C(F)(F)F)cc1	?	2%	.	-66%
Cc1cccc(N2C(=O)C3C4C=CC(CC4)C3C2=O)c1 (stereo unspecified)	-28%	7%	0%	i
COc1cc(OC)cc(C(=O)Nc2nc(CC(=O)NCCc3ccccc3)cs2)c1	?	-4%	9%	i

Compound activity deposited in PubChem BioAssay by National Center for Advancing Translational Sciences (NCATS).
